“And” between values parts separate entries of the source, which are not always exact repeats. Equal entries are not always repeated. In all, about 370,000 compounds went through this assay and about 3,700 (1%) were called active.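 How the source made its calls: active means activation above the mean over all tested compounds plus 3 SD (cut at about 0.9% in these data); inactive means the rest.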 The entries come from a sample that favours actives as a whole. Some structures have more than one record in an assay (separate samples or runs), and their calls can disagree.

The test has as its system Nuclear hormone receptor DAF-12 (Strongyloides stercoralis). Briefly: S. stercoralis DAF-12 nuclear receptor activators, primary screen, cell-based, luminescence, HEK293, GRIP1 co-expression, lit1-tk-luc (AID 652126).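 Further: 0% = DMSO-only wells and 100% = 3 µM delta7-dafachronic acid wells.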 The settings on record: HEK293 ssDAF-12/GRIP1 lit1-tk-luc reporter, at 6.8 µM, stronger effect = higher value, % of 3 µM dafachronic acid response.
For `C[C@@H](NC(=O)c1ccccc1OCC(=O)Nc1ccc(I)cc1)C(=O)N(C)Cc1ccccc1`, the activation was -1.27% (inactive).

As to `CC(C)CSc1nnc(-c2cccnc2)n1Cc1ccccc1`, the activation was -1.35% (inactive).

On to `CCCOc1ccc(NC(=O)CC2C(=O)N(C)C(=S)N2Cc2ccc3c(c2)OCO3)cc1` (stereo not given), for which the activation was -1.45% (inactive).

Regarding `Cc1nnsc1C(=O)Nc1cccc(Cl)c1C`, the activation was -1.69% (inactive).

For `CCc1nonc1NC(=O)c1oc2ccc(Cl)cc2c1C`, the activation is -0.87% (inactive).

For the compound `CCOC(=O)c1nnn(CC(=O)Nc2cccc(F)c2)c1C(=O)OCC`, the activation is -1.33% (inactive).

Turning to `COc1ccc(-c2cc(C(=O)NC(Cc3c[nH]c4ccccc34)C(=O)O)c(C)o2)cc1OC` (stereo not given), the activation was 0.94% (active).

As for `Cc1cccc(NC(=O)c2ccc3ccccc3n2)n1`, the activation is 1.11% (active).

For the compound `CCOc1ccc(-n2c(SCC(=O)Nc3cc(C)c(NC(=O)c4ccccc4)cc3OC)nnc2-c2cccc(Cl)c2)cc1`, the activation was -1.5% (inactive).

With `NC(=O)C1(N2CCCCC2)CCN(C(=O)c2ccc(C#Cc3ccccc3)o2)CC1`, the activation is -1.3% (inactive).

`COc1ccc(NC(=O)C(c2ccncc2)n2c(=O)c(-c3cc4ccccc4[nH]3)nc3ccccc32)cc1` (stereo not given): the activation is 1.22% (active).

`O=C(Nc1ccc(Br)cc1)OCCN1C(=O)CCC12CCC(c1ccccc1)CC2` (stereo not given): the activation is -0.35% (inactive).

As for `O=C(CCl)NC1CCCCN(Cc2cccc(C(F)(F)F)c2)C1=O` (stereo not given), the activation is -1.24% (inactive).

Regarding `O=C(CSc1nc2ccccc2s1)NN=Cc1ccc(O)cc1O`, the activation was -1.4% (inactive).

On to `CCOC(=O)c1nc(-c2ccc3c(c2)OCO3)[nH]c1C`, for which the activation was -1.3% (inactive).

As for `CC12CCC(C(=O)N3CCN(c4ncccn4)CC3)(c3nc4ccccc4nc31)C2(C)C` (stereo not given), the activation is -1.52% (inactive).

With `O=C(NC1CCC1)c1ccc(C#CC2CC2)cn1`, the activation is 0.89% (inactive).

As for `COC(=O)C1CN(CC(C)C)CCS(=O)(=O)N1Cc1ccc(F)cc1` (stereo not given), the activation was -1.13% (inactive).

For the compound `O=C(Nc1ccc2c(c1)CCC2)c1ccc(Br)s1`, the activation was 1.14% (active).

`C/C(=N/NC(=O)c1ccc(Br)o1)c1ccc(C)o1`: the activation was 1.57% (active).

Regarding `CCc1ccc2[nH]c(=O)c(Cc3ccccc3)c(O)c2c1`, the activation is -1.02% (inactive).

For `CC1CCN(C(=O)CCNC(=O)c2ccccc2)CC1`, the activation was -0.14% (inactive).

On to `O=C(CSc1nnc(-c2ccccn2)n1-c1ccccc1)Nc1ccc2cn[nH]c2c1`, for which the activation was -0.07% (inactive).

Consider `O=C(CSc1nnc(-c2ccccn2)n1-c1ccc(Cl)cc1)Nc1ccccc1-c1ccccc1`, for which the activation was -1.33% (inactive).

For the compound `CCn1c(SCC(C)=O)nc2sc3c(c2c1=O)CCCC3`, the activation is -2.16% (inactive).

Take `COc1ccc(/C=C2\CC3(OC(C)=O)CCCN2C3)cc1` (stereo not given): the activation was -1.25% (inactive).

Regarding `COc1cccc(-c2cnc(OC(C)(C)C)nc2OC(C)(C)C)c1`, the activation was -1.2% (inactive).

Turning to `Cc1cccc(Nc2nc(-c3ccccc3)cs2)n1`, the activation was 2.9% (active).

Turning to `CCCC(NC(=O)c1ccco1)c1nc2ccccc2[nH]1` (stereo not given), the activation was -0.66% (inactive).

`Cc1ccc(SCCC(=O)NCc2ccccn2)cc1`: the activation is -1.21% (inactive).

Regarding `Cc1ccc(NC(=O)c2csc3c2CCCC3)cc1`, the activation is 1.46% (active).

Regarding `COc1cc(/C=N/Nc2nc3ccccc3s2)ccc1O`, the activation was 2.25% (active).

As for `COP(=O)(O)CNC(=O)OCc1ccccc1`, the activation is -0.73% (inactive).

As to `Cc1ccc(-n2c(SCC(=O)Nc3ccc(S(=O)(=O)Nc4nccs4)cc3)nnc2-c2ccncc2)cc1`, the activation is -1.76% (inactive).

As to `O=C(C1CCCN1S(=O)(=O)c1ccccc1)N1CCc2ccccc2C1` (stereo not given), the activation was -1.12% (inactive).

Take `O=C(CCn1nnc2ccccc2c1=O)N[C@@H](Cc1c[nH]c2ccccc12)C(=O)O`: the activation was -1.08% (inactive).

Regarding `CC(C)c1cccc(-c2csc(C(O)c3ccccc3)n2)c1` (stereo not given), the activation is -1.41% (inactive).

As for `CC(=O)Nc1ccc(NC(=O)COc2ccccc2C(=O)Nc2cccc(Cl)c2Cl)cc1`, the activation is 1.78% (active).

`Cc1c(C(C)c2ccccc2O)[nH]c2ccccc12` (stereo not given): the activation is -0.11% (inactive).

As for `CCCS(=O)(=O)Nc1c(C(=O)O)[nH]c2ccccc12`, the activation was 0.51% (inactive).

As to `Cc1ccc(NC(=O)Nc2cccnc2)cc1`, the activation is 1.08% (active).

Take `CCOC(=O)N1CCN(C(=O)C[C@@H]2C(=O)N(CCc3ccc(Cl)cc3)C3=CCCC[C@]32C(=O)OCC)CC1`: the activation is -1.59% (inactive).

With `CC(C)Oc1ccc(C(=O)NCC(=O)Nc2ccc3c(c2)CCC3)cc1`, the activation was -0.37% (inactive).

Turning to `C[C@@H]1ON(C)[C@H]2C[C@H]3c4[nH]c5cccc(-c6ccc7c(c6)OCO7)c5c4CCN3C[C@@H]12`, the activation was -0.56% (inactive).

Take `Nc1[nH]c(/C=C2/CCCCC2n2[nH]c(=O)n(-c3ccccc3)c2=O)c(Cc2ccccc2)[n+]1Cc1ccccc1` (stereo not given): the activation is -1.51% (inactive).

Regarding `Cc1ccc(NC(=O)c2cnc(SCC(=O)NCC3CCCO3)n(C)c2=O)cc1` (stereo not given), the activation was 1.27% (active).

Regarding `c1ccc(Cc2c(-c3ccco3)nc3c4ccccc4ccn23)cc1`, the activation is 3.52% (active).

On to `O=C(CN1C(=O)NC2(CCCCC2)C1=O)NCCC1=CCCCC1`, for which the activation is -1.49% (inactive).

Regarding `COC(=O)C1CN(CCc2ccccc2)CCS(=O)(=O)N1Cc1ccc(F)cc1` (stereo not given), the activation was -0.95% (inactive).

As to `Cc1ccc2cc(/C=N/Nc3ccc(C(=O)O)cc3)c(Cl)nc2c1`, the activation is 0.95% (active).

`CC(NCc1ccco1)C(=O)N1CCCCC1` (stereo not given): the activation was -1.35% (inactive).

As to `Cc1ccc(/C=C2\CCn3c2nc2cc(C(=O)O)ccc2c3=O)c(C)c1`, the activation is -1.16% (inactive).

As for `CCOC(=O)CC1(NC(=O)c2cc(COc3cncc(Cl)c3)on2)CCCCC1`, the activation is -1.57% (inactive).

In the case of `Oc1ccccc1-c1cc(-c2ccc(Cl)cc2)n[nH]1`, the activation was 3.08% (active).

In the case of `CCN(Cc1ccccc1)C(=O)CSc1nc(C)cc2c1C(=O)OC2`, the activation is -0.86% (inactive).

For `COc1ccc(CSc2nnc(-c3cccc(C)c3)n2C)cc1`, the activation is -1.19% (inactive).

Take `CCC(=O)Nc1ccc2c(c1)C(=O)N(C)[C@H]1CC[C@H](CC(=O)NCCOC)O[C@@H]1CO2`: the activation was -1.05% (inactive).

`Cc1ccccc1CN1CCCCC(NC(=O)c2cccc(C#N)c2)C1=O` (stereo not given): the activation was -1.04% (inactive).

Take `CCOc1ccc(CCNC(=O)C2=C(C)C(=O)OC23CCC(C)CC3)cc1OCC` (stereo not given): the activation was -0.29% (inactive).

With `OC(COc1ccc2ccccc2c1)CN1CCOCC1` (stereo not given), the activation is 0.96% (active) and -0.96% (inactive).

`COC(=O)C1=CO[C@@H](O[C@@H]2O[C@H](CO)[C@@H](O)[C@H](O)[C@H]2O)C2C1C[C@H](O)[C@@H]2C` (stereo not given in full): the activation was -1.3% (inactive).

For the compound `O=C(CSc1nnc(-c2ccccc2)n1Cc1ccco1)Nc1ccccc1-c1ccccc1`, the activation is -1.67% (inactive).

Take `O=C(/C=C/Nc1ccc(S(=O)(=O)Nc2cnc3ccccc3n2)cc1)c1cccnc1`: the activation was -0.79% (inactive).

For the compound `COC(=O)C(NC(C)=O)(Nc1nc2c(s1)CCCC2)C(F)(F)F` (stereo not given), the activation was -0.86% (inactive).

As for `Cn1c(SCC(=O)c2ccccc2)ncc(C(=O)Nc2ccc(F)cc2)c1=O`, the activation is -0.84% (inactive).

Turning to `CS(=O)(=O)N(CC(=O)N/N=C/c1ccccn1)c1ccc(Oc2ccccc2)cc1`, the activation is -0.77% (inactive).

As to `Cc1c(C(=O)NC2CCCCC2)oc2ccccc12`, the activation is -0.81% (inactive).

On to `CC(c1ccccn1)N(C)C(=O)c1ccc2nc(Cc3cccc(Cl)c3)oc2c1` (stereo not given), for which the activation was 0.07% (inactive).

On to `COC(=O)c1ccccc1-n1cc(COC(=O)NCCc2ccccc2)nn1`, for which the activation was -1.12% (inactive).

As for `C/C=C/C(=O)OCc1csc(CC(=O)Nc2ccccc2C)n1`, the activation was -0.39% (inactive).

As to `Cc1ccc(S(=O)(=O)N2[C@@H](c3cccc(Cl)c3)C(C(=O)O)=CC[C@H]2c2ccc(Cl)c(Cl)c2)cc1`, the activation was -1.12% (inactive).

With `COC(CNC(=O)[C@H](Cc1ccccc1)NC1(C(=O)NC2CCCCC2)CCCCC1)OC`, the activation is -1.29% (inactive).

As to `Cc1ccccc1CS(=O)(=O)Cc1ccc(C(=O)Nc2ccc(Cl)cc2)o1`, the activation was -2.4% (inactive).

For the compound `CSCCNC(=O)c1ccc2nc(Cc3ccccc3F)oc2c1`, the activation is 1.4% (active).

`O=C(c1ccccc1)c1ccc(-c2ccccc2C(=O)NC2CCCCN(Cc3ccc(Cl)cc3)C2=O)cc1` (stereo not given): the activation is -0.93% (inactive).

As to `CN(CC#CCC(c1ccccc1)c1ccccc1)C(C)(C)C`, the activation was 1.07% (active).

In the case of `COc1ccccc1NC(=O)c1ccc(C)s1`, the activation is 1.3% (active).

For the compound `O=C(Oc1ccc(-c2nc(-c3ccccn3)no2)cc1)c1ccccc1`, the activation was -0.56% (inactive).

`C=CCN(C)CC#Cc1ccccc1`: the activation is -0.95% (inactive).

Take `CCn1c(NC(=O)c2nn(C)cc2Br)nc2ccccc21`: the activation is -0.8% (inactive).

As for `Cc1ccc(CSc2nnc(SCC(=O)NN=Cc3cc(Br)ccc3F)s2)cc1`, the activation was -1.54% (inactive).

Consider `Oc1cc2c(cc1O)CN(C(=S)NCCc1ccc(Cl)cc1)CCC2`, for which the activation was -1.68% (inactive).

On to `Cc1ccc(-n2c(COc3ccccc3)nnc2SCC(=O)Nc2ccc3c(c2)OCCO3)cc1`, for which the activation was -1.43% (inactive).

With `OCCC1CN(Cc2ccc(Oc3ncccn3)cc2)CCN1CCc1ccccc1` (stereo not given), the activation is -0.5% (inactive).

As for `Cc1nc2ccc(NC(=O)C3CCCCC3)cc2s1`, the activation was -1.51% (inactive).

On to `FC(F)(F)c1cccc(Cn2ccc3ccc(-c4ccc5ccn(Cc6ccccc6)c5c4)cc32)c1`, for which the activation was -1.17% (inactive).

In the case of `COC(=O)[C@@]12CCCCC=C1N(CCc1ccc(Cl)cc1)C(=O)[C@H]2CC(=O)NCc1ccc(OC)c(OC)c1`, the activation was -1.91% (inactive).

For `O=C(c1ccccc1)c1cc(-c2ccccn2)c(N2CCOCC2)s1`, the activation is -1.53% (inactive).

Regarding `C/C(=C\c1ccco1)CN1CCC(N2CCC(C(=O)N3CCOCC3)CC2)CC1`, the activation was 1.16% (active).

Turning to `COc1ccc(C(=O)OCC(=O)NCC2CCCO2)cc1[N+](=O)[O-]` (stereo not given), the activation was -1.82% (inactive).

The values are drawn from PubChem BioAssay AID652126 (The Scripps Research Institute Molecular Screening Center, 2013).
